Laboratory results reported in ChEMBL document CHEMBL1961873, “Compounds: GSK PKIS; Assays: Nanosyn kinase panel” (2012).

Columns and labels:
[1] = molecular target: Sphingosine kinase 1 (Homo sapiens) (UniProt Q9NYA1); details: at 1 µM;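 note: mean SPHK1 inhibition value reported from the GSK PKIS kinase panel screen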
[2] = molecular target: T1, Sphingosine kinase 2 (Homo sapiens) (UniProt Q9NRA0); details: at 0.1 µM
T1 sequence (whole entry): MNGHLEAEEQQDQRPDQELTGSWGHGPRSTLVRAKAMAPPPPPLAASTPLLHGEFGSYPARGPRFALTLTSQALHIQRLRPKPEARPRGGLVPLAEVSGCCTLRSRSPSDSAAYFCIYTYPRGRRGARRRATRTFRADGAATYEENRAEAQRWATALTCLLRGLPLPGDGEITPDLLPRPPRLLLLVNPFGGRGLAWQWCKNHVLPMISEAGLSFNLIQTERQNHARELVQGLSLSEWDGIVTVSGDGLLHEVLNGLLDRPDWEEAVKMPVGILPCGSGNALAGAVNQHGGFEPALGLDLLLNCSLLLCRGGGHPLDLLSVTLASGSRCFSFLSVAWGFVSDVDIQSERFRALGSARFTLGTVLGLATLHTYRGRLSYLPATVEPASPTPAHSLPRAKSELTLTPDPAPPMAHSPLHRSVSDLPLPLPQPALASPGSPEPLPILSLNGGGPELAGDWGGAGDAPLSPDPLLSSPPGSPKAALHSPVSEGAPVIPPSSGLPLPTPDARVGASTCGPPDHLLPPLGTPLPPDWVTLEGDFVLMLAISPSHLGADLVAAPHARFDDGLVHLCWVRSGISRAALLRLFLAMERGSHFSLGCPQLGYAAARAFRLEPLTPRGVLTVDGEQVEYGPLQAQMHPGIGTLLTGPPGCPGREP

[3] = molecular target: T1, Sphingosine kinase 2 (Homo sapiens); details: at 1 µM
[4] = molecular target: Casein kinase II subunit alpha (Homo sapiens) (UniProt P68400); details: at 0.1 µM
[5] = molecular target: Casein kinase II subunit alpha (Homo sapiens) (UniProt P68400); details: at 1 µM
[6] = molecular target: T2, Inhibitor of nuclear factor kappa-B kinase subunit alpha (Homo sapiens) (UniProt O15111); details: at 0.1 µM
T2 sequence (whole entry): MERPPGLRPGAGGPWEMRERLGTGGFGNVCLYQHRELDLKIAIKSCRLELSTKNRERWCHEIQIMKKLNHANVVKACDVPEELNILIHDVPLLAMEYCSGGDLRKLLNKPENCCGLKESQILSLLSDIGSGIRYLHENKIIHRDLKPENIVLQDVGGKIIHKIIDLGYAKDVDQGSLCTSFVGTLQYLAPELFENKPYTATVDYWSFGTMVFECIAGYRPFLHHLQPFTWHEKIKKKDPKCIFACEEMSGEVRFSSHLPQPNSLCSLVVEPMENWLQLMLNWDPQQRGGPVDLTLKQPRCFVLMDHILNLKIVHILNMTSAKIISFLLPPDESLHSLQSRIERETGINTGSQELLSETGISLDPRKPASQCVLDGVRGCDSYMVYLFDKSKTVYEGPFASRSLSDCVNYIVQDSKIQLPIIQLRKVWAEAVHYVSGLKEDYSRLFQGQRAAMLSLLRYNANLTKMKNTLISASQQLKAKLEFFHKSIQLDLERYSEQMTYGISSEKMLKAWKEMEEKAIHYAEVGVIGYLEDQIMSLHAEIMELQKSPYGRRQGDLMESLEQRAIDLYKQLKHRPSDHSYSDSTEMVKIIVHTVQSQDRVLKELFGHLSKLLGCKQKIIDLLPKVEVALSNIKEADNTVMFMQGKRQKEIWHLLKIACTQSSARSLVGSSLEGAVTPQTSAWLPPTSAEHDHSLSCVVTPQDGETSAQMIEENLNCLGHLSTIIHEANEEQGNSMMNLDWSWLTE

[7] = molecular target: T2, Inhibitor of nuclear factor kappa-B kinase subunit alpha (Homo sapiens); details: at 1 µM
[8] = molecular target: T3, Inhibitor of nuclear factor kappa-B kinase subunit beta (Homo sapiens) (UniProt O14920); details: at 0.1 µM
T3 sequence (whole entry): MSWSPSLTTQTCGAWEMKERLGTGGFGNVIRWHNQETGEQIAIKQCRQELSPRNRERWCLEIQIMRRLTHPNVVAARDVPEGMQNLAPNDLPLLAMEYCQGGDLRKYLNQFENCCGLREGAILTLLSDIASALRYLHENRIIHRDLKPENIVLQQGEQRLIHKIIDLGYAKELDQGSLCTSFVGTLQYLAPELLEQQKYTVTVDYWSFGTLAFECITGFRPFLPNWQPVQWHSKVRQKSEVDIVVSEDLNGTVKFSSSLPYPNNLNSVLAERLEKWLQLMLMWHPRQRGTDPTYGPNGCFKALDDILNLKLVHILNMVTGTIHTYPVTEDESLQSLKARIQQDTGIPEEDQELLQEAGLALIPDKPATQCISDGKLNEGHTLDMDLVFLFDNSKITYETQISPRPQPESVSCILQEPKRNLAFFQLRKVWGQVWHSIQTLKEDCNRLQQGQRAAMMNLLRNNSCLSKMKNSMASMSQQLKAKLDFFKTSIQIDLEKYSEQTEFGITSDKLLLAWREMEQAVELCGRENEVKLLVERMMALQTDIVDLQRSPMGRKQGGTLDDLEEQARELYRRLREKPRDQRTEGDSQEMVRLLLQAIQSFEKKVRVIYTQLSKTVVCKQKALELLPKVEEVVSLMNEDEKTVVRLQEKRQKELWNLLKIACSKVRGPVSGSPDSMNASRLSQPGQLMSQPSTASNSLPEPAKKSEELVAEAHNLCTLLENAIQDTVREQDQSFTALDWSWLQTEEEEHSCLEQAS

[9] = molecular target: T3, Inhibitor of nuclear factor kappa-B kinase subunit beta (Homo sapiens); details: at 1 µM
[10] = molecular target: T4, Inhibitor of nuclear factor kappa-B kinase subunit epsilon (Homo sapiens) (UniProt Q14164); details: at 0.1 µM
T4 sequence (whole entry): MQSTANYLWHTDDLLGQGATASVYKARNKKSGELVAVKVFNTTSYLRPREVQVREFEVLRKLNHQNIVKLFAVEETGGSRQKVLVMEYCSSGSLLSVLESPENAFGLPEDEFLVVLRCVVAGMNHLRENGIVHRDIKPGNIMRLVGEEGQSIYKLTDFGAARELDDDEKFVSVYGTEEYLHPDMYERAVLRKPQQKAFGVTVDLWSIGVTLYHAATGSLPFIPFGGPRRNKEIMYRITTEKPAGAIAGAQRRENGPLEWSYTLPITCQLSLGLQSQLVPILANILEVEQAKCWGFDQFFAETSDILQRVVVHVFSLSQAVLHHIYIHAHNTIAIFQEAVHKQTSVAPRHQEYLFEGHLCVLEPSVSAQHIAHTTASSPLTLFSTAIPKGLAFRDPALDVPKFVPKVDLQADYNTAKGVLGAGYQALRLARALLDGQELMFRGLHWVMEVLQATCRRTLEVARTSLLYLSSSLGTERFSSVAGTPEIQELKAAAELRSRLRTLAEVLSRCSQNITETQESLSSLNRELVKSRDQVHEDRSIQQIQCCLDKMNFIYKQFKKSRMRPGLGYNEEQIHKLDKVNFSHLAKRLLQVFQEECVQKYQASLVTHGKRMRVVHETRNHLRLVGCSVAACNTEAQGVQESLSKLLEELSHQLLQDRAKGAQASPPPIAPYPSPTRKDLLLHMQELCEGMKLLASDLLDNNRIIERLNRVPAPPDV

[11] = molecular target: T4, Inhibitor of nuclear factor kappa-B kinase subunit epsilon (Homo sapiens); details: at 1 µM
[12] = molecular target: T5, Serine/threonine-protein kinase Nek1 (Homo sapiens) (UniProt Q96PY6); details: at 0.1 µM
T5 sequence (whole entry): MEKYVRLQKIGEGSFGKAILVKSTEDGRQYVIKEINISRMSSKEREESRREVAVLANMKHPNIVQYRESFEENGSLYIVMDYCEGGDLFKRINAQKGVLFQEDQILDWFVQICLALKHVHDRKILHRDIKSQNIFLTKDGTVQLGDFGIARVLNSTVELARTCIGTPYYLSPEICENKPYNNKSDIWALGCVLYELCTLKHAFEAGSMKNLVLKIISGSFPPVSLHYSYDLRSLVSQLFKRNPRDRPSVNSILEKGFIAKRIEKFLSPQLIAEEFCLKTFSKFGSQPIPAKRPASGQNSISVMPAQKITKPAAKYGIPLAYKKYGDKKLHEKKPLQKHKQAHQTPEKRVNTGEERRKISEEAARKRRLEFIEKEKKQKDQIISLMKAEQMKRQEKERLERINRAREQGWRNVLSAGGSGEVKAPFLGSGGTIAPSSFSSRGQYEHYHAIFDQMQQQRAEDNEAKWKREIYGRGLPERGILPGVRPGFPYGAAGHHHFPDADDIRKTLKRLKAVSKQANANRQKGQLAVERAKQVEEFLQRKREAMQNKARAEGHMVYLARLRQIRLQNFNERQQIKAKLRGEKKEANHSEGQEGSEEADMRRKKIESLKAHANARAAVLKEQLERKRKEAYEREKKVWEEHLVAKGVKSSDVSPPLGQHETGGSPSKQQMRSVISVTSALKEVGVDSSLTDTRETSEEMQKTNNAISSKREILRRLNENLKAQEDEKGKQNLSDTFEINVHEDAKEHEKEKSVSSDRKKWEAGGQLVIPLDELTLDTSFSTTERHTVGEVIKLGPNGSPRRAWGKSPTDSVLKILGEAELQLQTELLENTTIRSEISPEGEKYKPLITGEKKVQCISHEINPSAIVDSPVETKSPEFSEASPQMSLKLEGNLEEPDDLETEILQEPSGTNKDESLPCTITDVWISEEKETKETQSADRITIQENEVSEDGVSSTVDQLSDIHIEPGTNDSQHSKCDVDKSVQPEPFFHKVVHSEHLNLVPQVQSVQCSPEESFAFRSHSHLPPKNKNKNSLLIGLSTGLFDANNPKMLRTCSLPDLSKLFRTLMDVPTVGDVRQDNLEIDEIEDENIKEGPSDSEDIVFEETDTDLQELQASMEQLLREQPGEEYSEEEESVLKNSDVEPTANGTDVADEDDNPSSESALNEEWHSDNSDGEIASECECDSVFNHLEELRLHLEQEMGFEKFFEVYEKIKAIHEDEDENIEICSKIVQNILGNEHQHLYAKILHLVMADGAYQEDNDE

[13] = molecular target: T5, Serine/threonine-protein kinase Nek1 (Homo sapiens); details: at 1 µM
[14] = molecular target: T6, Serine/threonine-protein kinase Nek2 (Homo sapiens) (UniProt P51955); details: at 0.1 µM
T6 sequence (whole entry): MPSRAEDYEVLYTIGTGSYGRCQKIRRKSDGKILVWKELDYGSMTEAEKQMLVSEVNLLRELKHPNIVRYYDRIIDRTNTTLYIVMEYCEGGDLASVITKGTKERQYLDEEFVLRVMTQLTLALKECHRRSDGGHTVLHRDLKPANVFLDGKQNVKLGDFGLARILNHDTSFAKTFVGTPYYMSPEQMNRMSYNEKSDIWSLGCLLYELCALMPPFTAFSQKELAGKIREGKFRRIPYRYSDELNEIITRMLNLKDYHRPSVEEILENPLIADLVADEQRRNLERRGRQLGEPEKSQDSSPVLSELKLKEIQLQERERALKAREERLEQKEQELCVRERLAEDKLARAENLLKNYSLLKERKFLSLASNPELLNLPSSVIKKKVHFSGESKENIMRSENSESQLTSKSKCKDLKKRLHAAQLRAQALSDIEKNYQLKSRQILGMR

[15] = molecular target: T6, Serine/threonine-protein kinase Nek2 (Homo sapiens); details: at 1 µM
[16] = molecular target: Serine/threonine-protein kinase Nek6 (Homo sapiens) (UniProt Q9HC98); details: at 0.1 µM
[17] = molecular target: Serine/threonine-protein kinase Nek6 (Homo sapiens) (UniProt Q9HC98); details: at 1 µM
[18] = molecular target: Serine/threonine-protein kinase Nek7 (Homo sapiens) (UniProt Q8TDX7); details: at 0.1 µM
[19] = molecular target: Serine/threonine-protein kinase Nek7 (Homo sapiens) (UniProt Q8TDX7); details: at 1 µM
[20] = molecular target: T7, Serine/threonine-protein kinase Nek9 (Homo sapiens) (UniProt Q8TD19); details: at 0.1 µM;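 note: reported value is the mean percent inhibition of NEK9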
T7 sequence (whole entry): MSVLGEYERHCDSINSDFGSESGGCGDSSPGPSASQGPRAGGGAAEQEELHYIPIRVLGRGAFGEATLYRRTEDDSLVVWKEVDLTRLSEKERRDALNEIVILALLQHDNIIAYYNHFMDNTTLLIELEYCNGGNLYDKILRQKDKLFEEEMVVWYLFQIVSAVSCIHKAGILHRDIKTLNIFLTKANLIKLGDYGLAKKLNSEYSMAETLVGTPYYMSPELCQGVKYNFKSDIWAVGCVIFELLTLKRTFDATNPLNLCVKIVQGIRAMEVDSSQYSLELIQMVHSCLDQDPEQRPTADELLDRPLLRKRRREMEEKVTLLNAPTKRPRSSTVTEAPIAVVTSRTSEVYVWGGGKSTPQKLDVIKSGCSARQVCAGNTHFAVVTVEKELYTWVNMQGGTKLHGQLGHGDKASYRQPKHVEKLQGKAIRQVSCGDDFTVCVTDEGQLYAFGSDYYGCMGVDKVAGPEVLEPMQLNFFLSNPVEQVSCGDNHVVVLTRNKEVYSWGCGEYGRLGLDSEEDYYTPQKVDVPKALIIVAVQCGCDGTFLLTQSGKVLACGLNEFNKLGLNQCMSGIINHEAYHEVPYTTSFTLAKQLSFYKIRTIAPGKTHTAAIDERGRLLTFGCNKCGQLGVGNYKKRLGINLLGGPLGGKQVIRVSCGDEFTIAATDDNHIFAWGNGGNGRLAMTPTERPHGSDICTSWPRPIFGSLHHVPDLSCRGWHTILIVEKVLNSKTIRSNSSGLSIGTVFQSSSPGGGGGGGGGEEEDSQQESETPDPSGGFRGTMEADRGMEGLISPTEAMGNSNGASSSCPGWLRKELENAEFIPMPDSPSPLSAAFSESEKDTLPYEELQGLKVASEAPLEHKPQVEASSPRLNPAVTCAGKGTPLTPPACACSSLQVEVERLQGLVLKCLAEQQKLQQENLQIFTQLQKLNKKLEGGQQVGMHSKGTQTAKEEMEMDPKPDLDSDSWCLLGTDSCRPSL

Casein kinase II subunit alpha (Homo sapiens), sequence (P68400 whole entry, looked up): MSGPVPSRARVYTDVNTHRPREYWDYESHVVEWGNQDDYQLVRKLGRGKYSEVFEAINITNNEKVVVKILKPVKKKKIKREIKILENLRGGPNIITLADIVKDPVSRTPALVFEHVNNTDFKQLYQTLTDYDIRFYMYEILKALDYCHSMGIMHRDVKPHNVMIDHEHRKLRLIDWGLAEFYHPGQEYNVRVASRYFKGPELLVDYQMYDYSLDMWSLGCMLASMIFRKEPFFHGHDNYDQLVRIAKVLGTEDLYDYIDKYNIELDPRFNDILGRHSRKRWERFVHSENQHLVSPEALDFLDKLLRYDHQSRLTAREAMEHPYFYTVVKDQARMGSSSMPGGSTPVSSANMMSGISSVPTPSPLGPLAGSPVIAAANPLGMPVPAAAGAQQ
Serine/threonine-protein kinase Nek6 (Homo sapiens), sequence (Q9HC98 whole entry): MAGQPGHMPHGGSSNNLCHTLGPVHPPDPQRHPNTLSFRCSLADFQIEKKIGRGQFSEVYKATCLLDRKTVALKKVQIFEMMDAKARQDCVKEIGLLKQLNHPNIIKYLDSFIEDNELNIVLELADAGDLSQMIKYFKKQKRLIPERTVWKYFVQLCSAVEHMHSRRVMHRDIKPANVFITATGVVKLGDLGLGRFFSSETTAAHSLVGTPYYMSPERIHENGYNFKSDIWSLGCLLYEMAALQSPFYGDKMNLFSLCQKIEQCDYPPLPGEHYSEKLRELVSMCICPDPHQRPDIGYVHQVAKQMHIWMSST
Serine/threonine-protein kinase Nek7 (Homo sapiens), sequence (Q8TDX7 whole entry, looked up): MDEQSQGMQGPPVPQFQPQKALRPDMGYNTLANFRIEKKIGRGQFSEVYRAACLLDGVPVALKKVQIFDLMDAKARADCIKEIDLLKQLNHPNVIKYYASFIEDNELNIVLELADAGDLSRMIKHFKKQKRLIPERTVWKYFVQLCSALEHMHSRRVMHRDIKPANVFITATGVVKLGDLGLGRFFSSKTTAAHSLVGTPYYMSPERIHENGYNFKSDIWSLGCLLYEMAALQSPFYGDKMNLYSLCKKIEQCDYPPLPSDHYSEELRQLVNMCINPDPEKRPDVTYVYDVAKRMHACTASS
Sphingosine kinase 1 (Homo sapiens), sequence (Q9NYA1 whole entry): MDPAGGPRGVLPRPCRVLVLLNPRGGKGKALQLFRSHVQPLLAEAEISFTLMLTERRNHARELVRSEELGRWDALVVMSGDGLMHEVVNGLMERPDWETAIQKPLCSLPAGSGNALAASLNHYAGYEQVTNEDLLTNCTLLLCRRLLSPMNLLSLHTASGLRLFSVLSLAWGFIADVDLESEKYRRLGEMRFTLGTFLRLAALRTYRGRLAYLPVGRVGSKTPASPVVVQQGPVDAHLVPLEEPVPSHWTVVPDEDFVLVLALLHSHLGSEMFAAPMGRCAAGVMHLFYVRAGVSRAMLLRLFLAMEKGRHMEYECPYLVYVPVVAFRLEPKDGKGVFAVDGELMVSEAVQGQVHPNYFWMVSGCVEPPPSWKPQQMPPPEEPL

Structure (SMILES)	inhibition [1]	inhibition [2]	inhibition [3]	inhibition [4]	inhibition [5]	inhibition [6]	inhibition [7]	inhibition [8]	inhibition [9]	inhibition [10]	inhibition [11]	inhibition [12]	inhibition [13]	inhibition [14]	inhibition [15]	inhibition [16]	inhibition [17]	inhibition [18]	inhibition [19]	inhibition [20]
Cc1ccc(Nc2ccnc(Nc3cccc(C(N)=O)c3)n2)cc1O	-3.44%	0.84%	0.08%	4.12%	10.5%	4.77%	9.75%	7.9%	26.8%	11.4%	19.4%	2.35%	3.58%	4%	2.98%	4.22%	2.69%	4.63%	4.4%	6.86%
COc1cccc(-n2nc(C)c3c(N/N=C(\C)c4ccncc4)ncnc32)c1	2.22%	0.03%	0%	2.16%	6.88%	1.96%	-2.68%	1.3%	1.94%	-1.8%	1.16%	1.7%	-0.2%	1.96%	-1.21%	1.56%	1.26%	0.76%	2.39%	4.23%
